From PubChem BioAssay
Prx2 Sm inh: blocks S. mansoni peroxiredoxin 2 enzymatic activity; S. mansoni Prx2 activity coupled to TGR/GSH (TGR is thioredoxin glutathione reductase), NADPH fluorescence loss, qHTS; Potency, µM; hit rate 0.07% among 65,000; AID 448
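Prx2 activity was followed as the loss of NADPH fluorescence (ex 365/em 450 nm), read every 30 sec for 8 min after H2O2 start. The enzyme mix (50 nM Prx2, 25 nM TGR, GSH, NADPH; pH 7.4 phosphate buffer) was incubated with compound for 15 min at room temperature first.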
AmpC nodet inh: inhibitors of E. coli AmpC beta-lactamase without detergent; AmpC nitrocefin hydrolysis, absorbance 480 nm, no detergent; Potency, µM (doses to about 28.7 µM), for inactives: at the highest dose activity change, negative = inhibition; hit rate 1.8% among 71,000; AID 585; note: % of control where 0% means no effect
Target sequence (P00811 whole entry, looked up): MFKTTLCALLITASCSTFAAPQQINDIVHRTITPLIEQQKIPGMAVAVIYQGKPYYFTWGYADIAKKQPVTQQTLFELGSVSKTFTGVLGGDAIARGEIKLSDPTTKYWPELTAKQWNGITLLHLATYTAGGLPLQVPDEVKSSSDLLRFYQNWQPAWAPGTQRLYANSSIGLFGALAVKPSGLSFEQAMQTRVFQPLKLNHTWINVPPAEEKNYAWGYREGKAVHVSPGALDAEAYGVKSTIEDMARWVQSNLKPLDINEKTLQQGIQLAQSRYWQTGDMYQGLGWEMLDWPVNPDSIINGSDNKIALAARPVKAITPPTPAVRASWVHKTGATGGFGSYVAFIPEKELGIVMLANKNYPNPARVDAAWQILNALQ
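Enzyme, pH 7.0 phosphate. Compound titrations were pre-incubated with AmpC for 15 min at room temperature before nitrocefin (stock 800 uM) addition; product formation was recorded at 480 nm every 20 s for 4 min.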
LT uptake inh: blocks cellular internalization of anthrax lethal toxin; hit rate 0.67% among 70,000; Potency, µM (doses to about 40 µM), without a hit: at the top dose activity change, negative = inhibition, most hits filed as inhibitors; AID 912; Cells, anthrax lethal toxin internalization, FRET ratio (460/530); note: % is set by controls: 0 for no effect and ±100 for the full control effect; nearly all actives have a fitted effect of over 50% in size
AmpC inh det: blocks E. coli AmpC beta-lactamase in presence of detergent | purified AmpC, nitrocefin hydrolysis with detergent | hit rate 0.09% among 71,000 | P00811 | Potency, µM (top dose mostly 28.7 µM), for the others: top-dose activity change, negative = inhibition; active = well fitted curve in the direction sought with a large enough effect; inconclusive = small, poorly fitted or top-dose-only effect; note: % is set by controls: 0 for no effect and ±100 for the full control effect
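E. coli AmpC (5.3 nM) in 20 mM phosphate pH 7.0 with 0.01% Triton X-100, preincubated 15 min RT with compound; nitrocefin (2 uL of 800 uM stock) hydrolysis followed by 480 nm absorbance every 20 s over 4 min.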
Starred values were filed as active, the others as inactive; ? = inconclusive; / = no result shown; ! = a repeat was not active; [ ] = another dose, or the depositor's remark. A selection: hits, their analogues and other compounds. The true share with any hit is near 2.6%. Unless noted, calls come from the whole dose curve. Potency is the fitted concentration of half-maximal effect.

SMILES	Prx2 Sm inh	AmpC nodet inh	LT uptake inh	AmpC inh det
COc1cc(Cc2cnc(N)nc2N)cc(OC)c1OC	>57	6.3µM*!	?	-1%
O=C(NCCN1C(=O)C2C3C=CC(C3)C2C1=O)NCc1ccccc1 (stereo not drawn)	>57	4µM*[single pt active]	-5%	12%
Cn1c(Cn2c(=O)sc3ccccc32)nnc1SCC(=O)Nc1ccc(Cl)cc1	>57	4µM*[single pt active]	8%	11%
COc1ccc(CCNc2oc(-c3ccc(C)cc3)nc2C#N)cc1OC	>57	4µM*[single pt active]	9%	12%
CCCN1CC[C@@H]2c3cc(O)ccc3CC[C@H]21	>57	5%	6%	-2%
Cc1cccc2cc(C#N)c(SCC(=O)N3CCC(C)CC3)nc12	>57	29%	-2%	-4%
Cc1cc(C(=O)CSc2nnnn2-c2ccc(O)cc2)c(C)n1Cc1ccc2c(c1)OCO2	>57	13µM*	?	-5%
O=C(c1ccccc1)c1cn(CC(=O)N2CCCC2)c2ccccc12	>57	4µM*[single pt active]	10%	16%
N#C[C@@H](Cc1ccc(O)c(O)c1)C(=O)N1CCc2ccccc21	>57	-16%	-1%	-1%
CN(CCC(=O)O)C1=Nc2ccc(Cl)cc2C(c2ccccc2)=[N+]([O-])C1	>57	-9%[5.75 µM]	?	0%[5.75 µM]
CCOC(=O)OCC	/	-5%	-1%	6%
OC(COc1ccc(Cl)cc1)CN1CCCCC1 (stereo not drawn)	>57	-2%	-17%	1%
C[C@H](N)c1cccc(Cl)c1Cl	>57	3%	-4%	-4%
COc1ccc(Cl)cc1-c1nc(-c2ccc(Br)o2)no1	>57	3.2µM*[single pt active]	-8%	13%
CC(C)CC(C(=O)Nc1ccc2c(c1)OCCO2)N1C(=O)c2ccccc2C1=O (stereo not drawn)	>57	22%	-14%	2%
COC(=O)c1nc2n(n1)C(c1cccc(Cl)c1)C1=C(CC(C)(C)CC1=O)N2 (stereo not drawn)	>57	4µM*[single pt active]	5%	11%
CCOC(=O)C1CCN(C(c2cc(OC)c(OC)c(OC)c2)c2sc3nc(C)nn3c2O)CC1 (stereo not drawn)	>57	10%	16µM*	6%
C/C=C(\C)C(=O)O[C@@H]1C(C)=C2[C@H]([C@@H]1OC(=O)CCCCCCC)[C@@](C)(OC(C)=O)C[C@@H](OC(=O)CCC)[C@@]1(O)[C@H]2OC(=O)[C@]1(C)O	>57	142%	?	-9%
CCc1cc2c(=O)n(Cc3ccco3)c(SCc3c(C)noc3C)nc2s1	>57	29%	10µM*	7%
O=C(Cn1ncc2c(=O)oc3ccccc3c21)N1CCCc2ccccc21	>57	15%	-4%	-2%
Cc1cc(C(=O)CSc2nc3ccccc3[nH]2)c(C)n1C	>57	-2%	-8%	-3%
CC(C)(C)OC(=O)NCCc1nnc(S(=O)(=O)Cc2ccc(Cl)cc2Cl)o1	>57	0.04µM*	?	0.016µM*
CC(C)CC(NS(=O)(=O)c1ccc2c(c1)oc(=O)n2C)C(=O)NCc1cccnc1 (stereo not drawn)	>57	4µM*[single pt active]	-7%	14%
Cc1ccc(-c2nnc(SCC(=O)Nc3ccc4c(c3)OCCO4)n2N)cc1	>57	-6%	-3%	10%
CN(C1CCCCC1)S(=O)(=O)c1ccc2c(c1)c(=O)c(C(=O)NCCN1CCCC1)cn2C	>57	91%	10µM*	10%
SMILES	Prx2 Sm inh	AmpC nodet inh	LT uptake inh	AmpC inh det
Cc1cc(O)c(C(C)(C)C)cc1Sc1cc(C(C)(C)C)c(O)cc1C	/	13µM*	?	6%
CCOc1ccc(-n2c(Cc3cc(=O)[nH]c(=O)[nH]3)nnc2SCc2cccnc2)cc1	>57	4µM*[single pt active]	-8%	12%
CCc1ccc(Cn2nnc(C(=O)Nc3ccc(OC)cc3OC)c2N)cc1	>57	4µM*[single pt active]	-10%	10%
CCOC(=O)C1CCCN(c2c(NCCc3ccc(S(N)(=O)=O)cc3)c(=O)c2=O)C1 (stereo not drawn)	>57	4µM*[single pt active]	0%	13%
CC1(C)Cn2c(nnc2-c2ccccc2)S1	>57	-3%	-6%	-1%
C[N+]1(C)CCc2cc3c(cc2[C@@H]1[C@@H]1OC(=O)c2c1ccc1c2OCO1)OCO3	>57	7%	7%	-2%
CCOC(=O)C1CCN(CC(O)COc2ccc(C(C)(C)C)cc2)CC1 (stereo not drawn)	>57	60%	-15%	-1%
Clc1ccc(-n2nnnc2SCc2c(-c3ccccc3)nc3sccn23)cc1	>57	13µM*	-10%	-2%
CCOc1ccc(-c2nc(-c3ccc(OC)c(OC)c3)no2)cc1OCC	>57	25%	/	-2%
CCN(CC)C[C@@H](O)CN1CCCCc2nc(C)c(C)cc21	/	/	10%[0.32 µM]	/
CC(C)(C)NC(=O)c1cccc(NC(=O)c2ccc(NC(=O)c3ccco3)cc2)c1	>57	4%	?	-2%
O=C(NCc1ccccc1)C1CCCN(S(=O)(=O)c2cccnc2)C1 (stereo not drawn)	>57	0%	-6%	-2%
COc1cc(C)c(S(=O)(=O)NCc2ccc3c(c2)OCO3)cc1C	>57	3.2µM*[single pt active]	?	11%
Cc1nn(-c2ccccn2)c(C)c1Oc1ccccc1O	>57	1%	3%	-1%
O=C(O)CNC(=O)[C@@H](CS)Cc1ccccc1	>57	2%[12.8 µM]	?	-2%[12.8 µM]
Clc1ccccc1/C=C\c1ccnc2ccccc12	>57	-6%[5.75 µM]	-12%[8 µM]	-3%[5.75 µM]
Cn1cccc1Cc1nnc(SCC(=O)NC2CCCC2)n1-c1ccc(F)cc1	>57	4µM*[single pt active]	-24%	15%
CCOC(=O)N1CCN(c2c(N3CCOCC3)c(=O)c2=O)CC1	>57	4µM*[single pt active]	-8%	6%
O=c1[nH]c(CN2CCc3ccccc32)nc2scc(-c3cccs3)c12	>57	0.79µM*	?	-4%
COC(=O)C1=C(C)NC2=C(C(=O)CC(C)(C)C2)C1c1cccc(C)n1 (stereo not drawn)	>57	0%	28%	11%
C=N[C@H](C(=O)N[C@@H]1C(=O)N2[C@@H]1SC(C)(C)[C@@H]2C(=O)O)c1ccccc1	>57	0.13µM*	?	0.16µM*
CC(C)OC(=O)Nc1ccc(Oc2c(F)c(F)c(F)c(F)c2F)cc1	>57	16µM*[single pt active]	/	-2%
COc1cccc(C2CC(=O)N3CN(c4cccc(Cl)c4C)CSC3=C2C#N)c1OC (stereo not drawn)	/	4µM*[single pt active]	?	13%
CN1CCN(C2=C(Cl)C(=O)N(c3ccc(Cl)c(Cl)c3)C2=O)CC1	/	-13%	7.9µM*	-2%
O=C(CCN1C(=O)C2C3C=CC(C3)C2C1=O)NCC1CCCO1 (stereo not drawn)	>57	-5%	-5%	-2%
CCCC[C@@H]1C[C@H]1[C@@H](NP(=O)(c1ccccc1)c1ccccc1)c1ccccc1OC	/	8%	13µM*	15%
Cc1onc(-c2c(F)cccc2Cl)c1C(=O)N[C@@H]1C(=O)N2[C@H]1SC(C)(C)[C@H]2C(=O)O	>57	0.025µM*	?	0.04µM*
Cc1nnc(NC(=O)CCCCCN2C(=O)C3C4C=CC(C4)C3C2=O)s1 (stereo not drawn)	/	4µM*[single pt active]	1%	8%
Cn1c(=O)oc2cc(S(=O)(=O)N3CCCC(C(=O)N4CCc5ccccc5C4)C3)ccc21 (stereo not drawn)	>57	56%	?	13%
CNc1ncncc1-c1ccccc1C	>57	13%	6%	5%
